Source: PubChem
Rows were chosen to be rich in hits. Some 3.5% of all compounds tested hit in one or more screens of this group.
Pf apPOL block: Pf-apPOL DNA polymerase inhibition. Recombinant Pf-apPOL, molecular beacon fluorescence, 1.5 h. inhibition, % at 10 µM. hit rate 0.25% among 210,000. AID 1794808
mHTT CaM bind: disrupts binding of mutant huntingtin to calmodulin; inhibition, % at 15 µM; P42858; AlphaScreen His-mHTT/GST-CaM binding, luminescence; hit rate 3.6% among 190,000;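 further: 0% = both proteins with DMSO and 100% = one protein alone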
The depositor's hits bear a star; ! = repeats disagree. No stated cut-off is given here; in the data, active means inhibition above about 50%; inactive means the rest.

What do the screens show for `COc1ccc(OC)c(/C=C2\SC(=N)NC2=O)c1`?
Pf apPOL block: 1; mHTT CaM bind: 14

What do the screens show for `CC(=O)Nc1ccc(NC(=O)CCc2c[nH]c3ccccc23)cc1`?
Pf apPOL block: -9; mHTT CaM bind: 10

How did O=C(CN1CCN(C2c3ccccc3-c3ccccc32)CC1)Nc1ccc2c(c1)OCCO2 do in these assays?
Pf apPOL block: -1; mHTT CaM bind: 58*

How did COc1ccc(NC2(c3ccc(Cl)cc3)C(=O)c3ccccc3C2=O)cc1 do in these assays?
Pf apPOL block: -3; mHTT CaM bind: 100*

Results for COc1ccc(C(NC(=O)C(C)C)c2ccc3cccnc3c2O)cc1OC (stereo not drawn) ?
Pf apPOL block: 3; mHTT CaM bind: 100*

What do the screens show for `CCCc1nc2sc(C)c(C)c2c(=O)n1N`?
Pf apPOL block: 0; mHTT CaM bind: 1

Results for Cc1ccc(C2C3=C(CCCC3=O)N=C3c4ccccc4C(=O)C32)cc1 (stereo not drawn) ?
Pf apPOL block: 4; mHTT CaM bind: 59*

Results for COc1ccccc1C1N(c2ccc(Cl)cc2)C(=O)C2CCCN21 (stereo not drawn) ?
Pf apPOL block: -2; mHTT CaM bind: 50*

What do the screens show for `Cc1cc2ccccc2n1CCNC(=O)C(C)(C)Oc1ccc(Cl)cc1`?
Pf apPOL block: -2; mHTT CaM bind: 60*

What do the screens show for `O=C(Nc1nnc(-c2ccco2)o1)C1c2ccccc2Oc2ccccc21`?
Pf apPOL block: 8; mHTT CaM bind: -1

How did Cn1nc(C(=O)NCc2ccc(F)cc2)c2c1CCN(C(=O)c1cccc(F)c1)C2 do in these assays?
Pf apPOL block: -8; mHTT CaM bind: -3

What do the screens show for `COCCN=C1Nc2ccccc2CNC12CCN(C(=O)c1ccccc1)C2` (stereo not drawn)?
Pf apPOL block: 2; mHTT CaM bind: 24

How did Cc1cccn2cc(C(=O)NCCN3CCCC3)nc12 do in these assays?
Pf apPOL block: -9; mHTT CaM bind: 12

What do the screens show for `CCOc1ccc(C(=O)Nc2cccc3nsnc23)cc1`?
Pf apPOL block: -7; mHTT CaM bind: -6

How did CCn1c(=O)c(N2CCN(C(=O)COc3ccc(Cl)cc3C)CC2)nc2ccncc21 do in these assays?
Pf apPOL block: 4; mHTT CaM bind: 61*

How did NC(=O)Cc1nc2ccccc2[nH]1 do in these assays?
Pf apPOL block: 97*; mHTT CaM bind: -5

Results for CCOc1cc(/C=C2\C(=O)ON=C2C)cc(Br)c1OCc1ccc(C)cc1 ?
Pf apPOL block: -5; mHTT CaM bind: 89*

What do the screens show for `Cc1[nH]nc(-c2ccc(O)cc2O)c1Oc1ccccc1F`?
Pf apPOL block: -9; mHTT CaM bind: 42

Results for O=C(/C=C/c1ccc(-c2ccccc2[N+](=O)[O-])o1)c1cc2ccccc2o1 ?
Pf apPOL block: 11; mHTT CaM bind: 77*

How did CCN(CC)Cc1c(O)ccc2c1OC(=Cc1ccccc1C)C2=O do in these assays?
Pf apPOL block: 0; mHTT CaM bind: 10

How did CCNC(=O)N1CC(C(=O)NCC2CC2)CC(c2ccc(F)c(C)c2)C1 (stereo not drawn) do in these assays?
Pf apPOL block: 9; mHTT CaM bind: 44

Results for CN(CC(=O)Nc1ccc(F)c(Cl)c1)S(=O)(=O)c1ccc2[nH]c3c(c2c1)CCCC3 ?
Pf apPOL block: -7; mHTT CaM bind: 66*

How did COc1cc(C2C(C#N)=C(N)Oc3n[nH]c(-c4cc(OC)c(OC)c(OC)c4)c32)ccc1O (stereo not drawn) do in these assays?
Pf apPOL block: -3; mHTT CaM bind: 10

How did O=C(c1cc2cn(C3CCCC3)cc2s1)N1CCSCC1 do in these assays?
Pf apPOL block: -1; mHTT CaM bind: 19

How did COc1ccc(CN2C(=O)c3ccccc3C2C(=O)NC2CCC(C)CC2)cc1 (stereo not drawn) do in these assays?
Pf apPOL block: -6; mHTT CaM bind: 25

How did Cc1nc(-c2ccncc2)nc2c1CCC(=O)N2Cc1ccco1 do in these assays?
Pf apPOL block: -8; mHTT CaM bind: 22

Results for O=C1Nc2ccc(Cl)cc2C1=Nc1ccc(Cl)cc1 ?
Pf apPOL block: -9; mHTT CaM bind: 8

Results for CC(C)(C)c1ccc(N2C(=O)CC(c3ccccc3)C2=O)cc1 (stereo not drawn) ?
Pf apPOL block: 2

Results for O=C(c1ccc(OCC2CCCN2C(=O)c2ccccc2Cl)cc1)N1CCCC1 (stereo not drawn) ?
Pf apPOL block: 10; mHTT CaM bind: 16

How did CCc1ccc(NC(=O)CSc2nc3ccc([N+](=O)[O-])cc3[nH]2)cc1 do in these assays?
Pf apPOL block: -1; mHTT CaM bind: 31

What do the screens show for `Cc1cc(O)c2c(c1)OC(=Cc1ccccc1F)C2=O`?
Pf apPOL block: 7; mHTT CaM bind: 42

How did Cc1ccc(C2=NN(C(=O)CN3CCOCC3)C(c3cc(C)ccc3C)C2)c(C)c1 (stereo not drawn) do in these assays?
Pf apPOL block: -2; mHTT CaM bind: 65*

What do the screens show for `O=C(c1ccncc1)N1CCC(OCc2nc(C3CC3)no2)CC1`?
Pf apPOL block: -2; mHTT CaM bind: -3
